{"source": "the supplement of paper PMC6555819", "data": [{"test_system": "VDR:RXRa (NR concentration 270 nM, RXRa partner concentration 90 nM)", "assay": "PBM binding z-score (relative to random genomic background probes); higher = stronger binding; sequences stand for … in GC…GCGATTGACAGCGTAGAATGAAGG", "procedure": "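Protein-binding microarray (Agilent 4x180K custom design, double-stranded 60-nt probes: 5' GC cap, 34-nt variable region, 24-nt constant primer region; full probe sequence given). Purified or IVT nuclear receptor:RXRα heterodimers (3:1 NR:RXRα, mostly 270:90 nM) or homodimers were incubated for 1 h in PBS with 2% milk and no ligand, then detected with Alexa488 antibodies. Fluorescence from o1-orientation probes (~5 replicates averaged) was converted to z-scores against 500 random hg19 background probes. Variable regions are seed direct-repeat (DR0–DR5) sites, all their single-nucleotide variants and half-site ablations.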", "values": [{"sequence": "GCGACTGGGGCATCAGCAGGCTACCATAACTTAA", "PBM binding z-score": -0.769}, {"sequence": "TCTATTCGTTGATTAGGGCAACCGAAACAGCGGA", "PBM binding z-score": 0.441}, {"sequence": "ATCGAAAGGTCGACGAGGTGCGTATACACCGTTT", "PBM binding z-score": 4.18}, {"sequence": "TCACATAGGTAAATGCTAGGTGAAAGTCCGATCT", "PBM binding z-score": 0.334}, {"sequence": "TCGAGTAGGTTAGTCGGGGCCTTCAGCCAACATA", "PBM binding z-score": -0.158}, {"sequence": "CCTGCTAGGTCAATGGTCAGCGAAAGCAGCTCGC", "PBM binding z-score": 0.881}, {"sequence": "ACTCGGAGGAGAAAGGTCAGAGCTACGCCAGTGA", "PBM binding z-score": 2.16}, {"sequence": "CGTCCAAGGTCCAAGGTCAGTGAAGAGATGACGG", "PBM binding z-score": 1.6}, {"sequence": "GGAACGAGGGCAAGTTGATAGCGGAGTTTGATGG", "PBM binding z-score": 0.636}, {"sequence": "ATCGAAAGGTCGTGAGGTGCGTATACAGAAAGGC", "PBM binding z-score": 6.03}, {"sequence": "TGAATGAGGTTAAAGATCAGTGAACGTGGCGTCG", "PBM binding z-score": 1.62}, {"sequence": "ATATGTAGGTTAAGGATCATTCAGGTTGGTTCGC", "PBM binding z-score": 1.45}, {"sequence": "CGTCAAAGTTCAAGGTGACGTAACAGAAAGCAGC", "PBM binding z-score": 3.91}, {"sequence": "ACAGACAGGTGAGTGAAGGAAACTCAGCTGGACG", "PBM binding z-score": -0.816}, {"sequence": "TAGACTAGGTCATTGGGCCAGTATAGTACGCATC", "PBM binding z-score": 1.93}, {"sequence": "GCTATTAGTTGAAAGGGCAAGCGAATGATTCTCG", "PBM binding z-score": 0.461}, {"sequence": "TATACAGGGTCAAAGGCCAGAGTGCGAATGTCGA", "PBM binding z-score": 4.88}, {"sequence": "ACTTACGGGTCAACGAGGTTATTGCACGCGTATA", "PBM binding z-score": 8.05}, {"sequence": "TCTTGTAGATCAACAGAGGTTAAGAAAGTGCGCT", "PBM binding z-score": 2.03}, {"sequence": "ACTTACGGGTCAACGAGCTTATAGCACGCGTATA", "PBM binding z-score": 3.97}, {"sequence": "CCTTACGGGTCATGAGGTTATAGCACGACGAGCG", "PBM binding z-score": 4.92}, {"sequence": "CCTTACGGCTCACGAGGTTATAGCACGACGAGCG", "PBM binding z-score": 0.412}, {"sequence": "CTACCAAGGTGAACAAGTTCGTTGATTACTATTC", "PBM binding z-score": 6.15}, {"sequence": "CAAACTAGGTCAAGGCCAAAGTCGGTTTGTGCCA", "PBM binding z-score": 1.84}, {"sequence": "CCAGACAGGTGAAAGGTAAGTCAGTCTGGTACGC", "PBM binding z-score": 0.522}, {"sequence": "CCTTACGGGTCGCTCCAGGTTATAGCATCGGAGT", "PBM binding z-score": 1.1}, {"sequence": "CCGTCTGGGGCAGAAAGGTTACCATACCATCCGG", "PBM binding z-score": 0.809}, {"sequence": "CCTCGGAGGAGAACAGGAGGTCAGAGCTGCCAGA", "PBM binding z-score": 1.29}, {"sequence": "TCATATAGGTAAACAGGTGACAGTCCGTAAGTTA", "PBM binding z-score": 0.94}, {"sequence": "TCACATAGGTAAAAGGTGAAAGTCGGTGTGGTAA", "PBM binding z-score": 1.8}, {"sequence": "CCTATTAGTTGAGCATAAGGGCAACCGAAGCTCG", "PBM binding z-score": 0.408}, {"sequence": "AGGATGAGGTTAAGATCAGGGAAACAGAATACAT", "PBM binding z-score": 1.39}, {"sequence": "GATACAGGGTCAGCTAGAGTCCAGAGTATGGAAA", "PBM binding z-score": 4.13}, {"sequence": "TCATATAGGTAAACAGGTGAAAGGCCGTAAGTTA", "PBM binding z-score": 0.988}, {"sequence": "CCTACTGAGCCATTCAGAGGTCATTGATCATATG", "PBM binding z-score": 3.96}, {"sequence": "AACTCTAGGTAAAAGTTCAGTGAATCCCGAGGAT", "PBM binding z-score": 1.11}, {"sequence": "ATCTCTAGGTAACACGTTCAGTGAAAGAGAGGAC", "PBM binding z-score": 0.339}, {"sequence": "ACTAGTTGGTCAGCTGAGCTCACACACAATTCGG", "PBM binding z-score": -0.299}, {"sequence": "TTGCCTAGGTCAGATCGGGCCAGTATACGCTATA", "PBM binding z-score": 0.82}, {"sequence": "ACAGACAGGTGAGTGAAGTTAACTCAGCTGGACG", "PBM binding z-score": -0.576}]}]}
